PubChem BioAssay (NCATS)
Results filed as inconclusive are left out. Calls of active or inactive are those of the source. Unless noted, the call rests on the fitted dose curve.

What was measured:
[1] = biological target: Bile acid receptor (Homo sapiens) (UniProt Q96RI1); test: qHTS assay for small molecule agonists of farnesoid X receptor signaling (AID 588527); conditions: HEK293T FXR-UAS-bla, beta-lactamase ratio, 16 h; activation: stronger effect = higher value;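 further: series mostly up to about 77 µM; 0% = vehicle basal and 100% = reference agonist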
Sequence of Bile acid receptor (Homo sapiens) (Q96RI1 whole entry, looked up): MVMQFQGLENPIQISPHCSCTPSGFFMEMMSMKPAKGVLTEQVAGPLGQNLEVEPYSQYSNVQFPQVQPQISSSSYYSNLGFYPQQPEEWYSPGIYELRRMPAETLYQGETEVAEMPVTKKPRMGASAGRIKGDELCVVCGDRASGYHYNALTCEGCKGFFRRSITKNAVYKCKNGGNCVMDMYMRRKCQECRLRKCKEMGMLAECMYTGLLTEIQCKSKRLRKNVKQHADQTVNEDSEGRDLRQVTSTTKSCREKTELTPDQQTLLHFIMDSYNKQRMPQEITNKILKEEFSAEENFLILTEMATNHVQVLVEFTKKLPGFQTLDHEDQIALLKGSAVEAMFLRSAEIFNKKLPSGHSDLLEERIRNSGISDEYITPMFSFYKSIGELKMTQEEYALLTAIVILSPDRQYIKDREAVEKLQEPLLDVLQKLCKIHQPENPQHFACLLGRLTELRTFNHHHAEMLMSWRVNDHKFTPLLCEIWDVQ
How it was run: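 Read-out: beta-lactamase reporter fluorescence with CCF4 substrate in GeneBLAzer FXR-UAS-bla HEK293T cells, after 16 h compound exposure at 37 C. Response scaled between DMSO basal (0%) and chenodeoxycholic acid at 100 uM (100%).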

[2] = biological target: Glucocorticoid receptor (Homo sapiens) (UniProt P04150); test: qHTS assay for small molecule agonists of glucocorticoid receptor signaling (AID 588532; active means well fitted curve in the direction sought with a large enough effect in the signal ratio, with a control signal flat; the % refers to the signal ratio;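 further: 100% = dexamethasone at 0.1 µM and 0% = DMSO only wells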); conditions: HeLa MMTV-bla, beta-lactamase ratio, agonist, 18 h; activation: stronger effect = higher value, percent of dexamethasone control, DMSO zero
Sequence of Glucocorticoid receptor (Homo sapiens) (P04150 whole entry, looked up): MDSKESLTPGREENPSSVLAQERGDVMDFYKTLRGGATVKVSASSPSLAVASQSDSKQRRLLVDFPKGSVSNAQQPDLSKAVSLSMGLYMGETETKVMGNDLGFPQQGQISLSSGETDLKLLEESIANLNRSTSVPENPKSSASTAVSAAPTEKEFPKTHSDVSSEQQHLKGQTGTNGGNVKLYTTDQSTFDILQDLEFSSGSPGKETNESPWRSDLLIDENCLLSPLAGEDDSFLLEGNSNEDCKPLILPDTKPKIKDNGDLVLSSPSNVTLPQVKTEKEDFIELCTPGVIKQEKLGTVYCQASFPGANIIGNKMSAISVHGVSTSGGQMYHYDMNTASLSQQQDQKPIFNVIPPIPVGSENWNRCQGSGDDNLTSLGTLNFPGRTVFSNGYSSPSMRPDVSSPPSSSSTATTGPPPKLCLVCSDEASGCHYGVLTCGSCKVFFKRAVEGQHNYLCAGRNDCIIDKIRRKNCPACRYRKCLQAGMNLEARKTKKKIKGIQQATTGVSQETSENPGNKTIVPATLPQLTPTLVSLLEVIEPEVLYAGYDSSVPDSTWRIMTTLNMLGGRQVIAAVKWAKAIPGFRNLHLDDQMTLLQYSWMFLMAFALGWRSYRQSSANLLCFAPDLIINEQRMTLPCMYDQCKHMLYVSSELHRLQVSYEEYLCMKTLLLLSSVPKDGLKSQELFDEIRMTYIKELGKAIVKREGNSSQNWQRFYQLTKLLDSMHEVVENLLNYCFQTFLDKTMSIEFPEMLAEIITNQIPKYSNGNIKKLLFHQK
How it was run: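 Cells were plated and rested 3-5 h at 37 C, compounds were added in titration and incubated 18 h, then CCF4 substrate was loaded for 2 h at RT before reading blue/green fluorescence. EC50 came from Hill-equation fitting.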

[3] = biological target: Peroxisome proliferator-activated receptor delta (Homo sapiens) (UniProt Q03181); test: qHTS assay for small molecule agonists of peroxisome proliferator-activated receptor delta signaling (AID 588534);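 further: 0% = DMSO basal wells and 100% = positive control agonist at 10 µM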
Sequence of Peroxisome proliferator-activated receptor delta (Homo sapiens) (Q03181 whole entry, looked up): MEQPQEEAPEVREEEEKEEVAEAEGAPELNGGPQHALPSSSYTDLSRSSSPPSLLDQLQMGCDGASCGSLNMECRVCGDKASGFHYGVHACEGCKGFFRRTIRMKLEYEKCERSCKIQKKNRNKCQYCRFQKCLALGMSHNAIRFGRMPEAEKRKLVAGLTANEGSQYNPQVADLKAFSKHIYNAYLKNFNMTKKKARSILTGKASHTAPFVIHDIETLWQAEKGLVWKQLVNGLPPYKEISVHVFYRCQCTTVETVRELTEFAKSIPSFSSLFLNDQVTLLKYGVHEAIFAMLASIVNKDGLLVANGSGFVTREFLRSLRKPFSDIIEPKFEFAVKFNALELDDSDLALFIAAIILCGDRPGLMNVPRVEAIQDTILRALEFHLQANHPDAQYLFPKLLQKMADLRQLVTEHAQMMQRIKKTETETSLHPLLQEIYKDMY
How it was run: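 Titration series tested in agonist mode on beta-lactamase reporter cells; 18 hrs at 37 C after a 5 hr pre-incubation. Readout: CCF4 fluorescence, 2 hrs RT. Hill equation gives EC50 and maximal response.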

[4] = biological target: Vitamin D3 receptor (Homo sapiens) (UniProt P11473); test: qHTS assay for small molecule agonists of vitamin D receptor signaling (AID 588543);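 further: 0% = DMSO basal and 100% = reference agonist control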
Sequence of Vitamin D3 receptor (Homo sapiens) (P11473 whole entry, looked up): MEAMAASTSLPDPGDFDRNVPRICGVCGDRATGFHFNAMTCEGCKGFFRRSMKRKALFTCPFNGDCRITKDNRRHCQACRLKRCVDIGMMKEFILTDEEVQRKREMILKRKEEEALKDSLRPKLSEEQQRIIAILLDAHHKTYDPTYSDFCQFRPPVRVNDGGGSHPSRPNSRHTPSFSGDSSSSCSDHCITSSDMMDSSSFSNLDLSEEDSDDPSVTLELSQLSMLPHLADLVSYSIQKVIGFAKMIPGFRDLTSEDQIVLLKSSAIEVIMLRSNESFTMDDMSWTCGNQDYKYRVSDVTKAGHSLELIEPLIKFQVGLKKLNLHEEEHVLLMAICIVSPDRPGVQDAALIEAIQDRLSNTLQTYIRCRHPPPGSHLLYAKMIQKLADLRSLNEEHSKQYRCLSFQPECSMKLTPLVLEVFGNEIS
How it was run: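 Reporter cells (HEK293T, VDR-UAS-bla) were seeded in medium with 2% charcoal-stripped serum and incubated 5 h, then compounds in concentration series were added for 16 h at 37 °C. Stimulation was scaled between DMSO basal and 50 nM 1α,25-dihydroxyvitamin D3.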

[5] = biological target: Thyroid hormone receptor beta (Homo sapiens) (UniProt P10828); test: qHTS assay for small molecule agonists of thyroid hormone receptor beta signaling (AID 588545)
Sequence of Thyroid hormone receptor beta (Homo sapiens) (P10828 whole entry, looked up): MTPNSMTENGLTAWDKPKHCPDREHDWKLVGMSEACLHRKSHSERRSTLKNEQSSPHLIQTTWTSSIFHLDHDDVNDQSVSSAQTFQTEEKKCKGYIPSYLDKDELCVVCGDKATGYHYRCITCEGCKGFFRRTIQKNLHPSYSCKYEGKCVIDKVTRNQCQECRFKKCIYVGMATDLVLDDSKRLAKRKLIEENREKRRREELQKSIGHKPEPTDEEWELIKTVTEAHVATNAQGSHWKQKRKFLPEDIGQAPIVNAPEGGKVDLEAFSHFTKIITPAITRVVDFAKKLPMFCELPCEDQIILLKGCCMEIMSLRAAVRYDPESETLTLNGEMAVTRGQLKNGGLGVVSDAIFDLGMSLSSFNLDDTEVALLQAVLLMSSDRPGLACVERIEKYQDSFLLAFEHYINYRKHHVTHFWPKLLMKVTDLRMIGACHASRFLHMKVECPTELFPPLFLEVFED
How it was run: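 Cells (2500/well) were seeded, incubated 4 hrs at 37 C, dosed with a compound series, incubated 18 hrs, loaded with CCF4 dye for 2 hrs at RT, then read for fluorescence. Data were scaled between DMSO (0%) and 10 nM T3 (100%).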

[6] = biological target: Thyroid hormone receptor beta (Homo sapiens) (UniProt P10828); test: qHTS assay for small molecule antagonists of thyroid hormone receptor beta signaling (AID 588547; active means well fitted inhibition curve with a large enough effect in the signal ratio, with a control signal flat, not every such curve was filed as active; the % refers to the signal ratio;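 further: cells stimulated with 0.4 nM T3 agonist during compound exposure; series mostly up to about 77 µM; on the % scale 0 is the no-effect control and ±100 the full control effect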); conditions: TR-UAS-bla HEK293, beta-lactamase ratio, antagonist mode, 18 h
How it was run: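 TR-UAS-bla GripTite HEK293 cells in 2% charcoal/dextran FBS medium; compounds 0.59 nM to 92 uM with T3 at 0.4nM final, 18 h at 37 C. Beta-lactamase read by CCF4 fluorescence (460/530 nm); Hill fits gave IC50 and efficacy.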

[7] = qHTS assay for small molecule agonists of the antioxidant response element (ARE) signaling pathway (AID 651741; active means well fitted activation curve with a large enough effect in the signal ratio; the % refers to the signal ratio; further: potency means the concentration at half of the fitted maximal effect; on activation: % of control where 0% means no effect)
How it was run: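 HepG2 ARE-bla reporter cells, 2,000/well; 5 h settle at 37 C/5% CO2; compound pin transfer (23 nL, DMSO); 16 h at 37 C; LiveBLAzer B/G FRET substrate, 2 h RT; fluorescence intensity read.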

[8] = qHTS assay for small molecule activators of the p53 signaling pathway (AID 651743; active means well fitted activation curve with a large enough effect in the signal ratio, not every such curve was filed as active; the % refers to the signal ratio; further: series mostly up to about 92 µM; % of control where 0% means no effect); conditions: HCT-116 p53RE-bla, beta-lactamase FRET ratio, 16 h; activation: stronger effect = higher value
How it was run: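 Reporter: beta-lactamase driven by p53 response elements, stably integrated in HCT-116 cells. Cells seeded at 4,000/well, 5 h preincubation, compound (DMSO) 16 h at 37 C; B/G FRET substrate 2 h RT; fluorescence intensity read.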

[9] = qHTS assay for small molecule activators of the nuclear factor-kappa B (NF-kB) signaling pathway (AID 651749; active means well fitted activation curve with a large enough effect in the signal ratio; the % refers to the signal ratio; further: series mostly up to about 77 µM; % of control where 0% means no effect); conditions: NF-kB-bla ME-180 cells, beta-lactamase FRET ratio, 16 h; activation: stronger effect = higher value
How it was run: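 NF-kB-bla ME-180 cells, 2,000/well; 23 nL compound or DMSO pinned; 16 hr, 37C/5% CO2; beta-lactamase FRET read-out.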

[10] = qHTS assay for environmental chemicals that activate the Aryl hydrocarbon Receptor (AhR) signaling pathway (AID 651777; active means well fitted curve in the direction sought with a large enough effect; an effect the other way counts as inactive or inconclusive; further: % of control where 0% means no effect; nearly all actives have a fitted effect of over 15% in size); conditions: 1A2-DRE human hepatoma cells, luciferase, 24 h; activation: stronger effect = higher value
How it was run: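 Luminescence read-out: One-Glo added for 30 min at RT after 24 hr compound treatment (37 C, 5% CO2) of human hepatoma cells expressing a DRE/CYP1A2 promoter–luciferase reporter; increased signal indicates AhR activation.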

[11] = biological target: Peroxisome proliferator-activated receptor alpha (Homo sapiens) (UniProt Q07869); test: qHTS assay for small molecule agonists of the peroxisome proliferator-activated receptor alpha (PPARalpha) signaling pathway (AID 651778; active means well fitted curve in the direction sought with a large enough effect; an effect the other way counts as inactive or inconclusive; further: % of control where 0% means no effect); conditions: PathHunter PPARalpha complementation, chemiluminescence, 6 h; max response: stronger effect = higher value
Sequence of Peroxisome proliferator-activated receptor alpha (Homo sapiens) (Q07869 whole entry, looked up, the tested form may be a part): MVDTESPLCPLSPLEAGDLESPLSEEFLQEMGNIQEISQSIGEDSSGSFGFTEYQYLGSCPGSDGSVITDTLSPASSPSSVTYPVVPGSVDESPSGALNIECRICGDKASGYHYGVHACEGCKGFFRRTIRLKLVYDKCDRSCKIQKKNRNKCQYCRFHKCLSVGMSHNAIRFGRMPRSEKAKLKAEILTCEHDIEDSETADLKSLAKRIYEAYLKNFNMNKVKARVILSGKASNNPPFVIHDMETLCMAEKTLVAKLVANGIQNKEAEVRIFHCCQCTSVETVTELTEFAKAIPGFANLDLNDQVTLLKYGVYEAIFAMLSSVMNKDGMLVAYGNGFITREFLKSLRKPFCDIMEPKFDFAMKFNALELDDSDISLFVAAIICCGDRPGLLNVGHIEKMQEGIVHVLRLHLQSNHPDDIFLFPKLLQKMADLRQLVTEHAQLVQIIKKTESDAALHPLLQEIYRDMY
How it was run: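 Enzyme-fragment complementation assay in which ligand-bound PPARalpha translocates and forms an active enzyme that generates chemiluminescence. Cells were plated overnight, exposed to compound for 6 hr at 37 C, and then given detection reagent for 60 min at room temperature.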

[12] = qHTS assay for small molecule agonists of the antioxidant response element (ARE) signaling pathway measured by Nrf2-dependant transcriptional activity (AID 720636; active means well fitted curve in the direction sought with a large enough effect in the repeat runs; an effect the other way counts as inactive or inconclusive;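 further: HepG2 cells with an ARE-driven luciferase reporter; % of control where 0% means no effect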)
How it was run: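 HepG2 ARE-luc reporter line, 1% dialyzed FBS; 6 hr attachment at 37 C, compound pinned in, 16 hr at 37 C/5% CO2; ONE-Glo, 30 min RT, luminescence read.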

[13] = qHTS assay for small molecule agonists of the antioxidant response element (ARE) signaling pathway measured by Nrf2-dependant transcriptional activity - cell viability counter screen (AID 720653; active means well fitted curve in the direction sought with a large enough effect in the repeat runs; an effect the other way counts as inactive or inconclusive; further: on the % scale 0 is the no-effect control and ±100 the full control effect); conditions: ARE-bla HepG2 viability, CellTiter-Glo ATP luminescence, 16 h; max response: stronger effect = lower value
How it was run: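 ARE-bla HepG2 cells treated with compounds for 16 h at 37C; this counter screen measures viability as intracellular ATP by CellTiter-Glo luminescence after 30 min at room temperature.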

[14] = qHTS assay for cell viability of HEK293 cells (AID 743288; active means well fitted curve in the direction sought with a large enough effect; an effect the other way counts as inactive or inconclusive; further: on the % scale 0 is the no-effect control and ±100 the full control effect; nearly all actives have a fitted effect of over 50% in size); conditions: ATP luminescence (CellTiter-Glo), 18 h; max response: stronger effect = lower value
How it was run: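 Viable-cell counts were inferred from luciferase-based ATP content in HEK293 cells seeded at 2,000/well, pre-incubated ≥5 h, then dosed with DMSO-solubilised compounds for 18 h at 37 C.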

[15] = qHTS assay for cell viability of the p53RE-bla HCT-116 cell line (AID 743292; active means well fitted curve in the direction sought with a large enough effect; an effect the other way counts as inactive or inconclusive; further: on the % scale 0 is the no-effect control and ±100 the full control effect; nearly all actives have a fitted effect of over 55% in size)
How it was run: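 Luminescent ATP quantitation (CellTiter-Glo) served as the viability read-out; reagent was added after 16 h compound exposure at 37 C and read after 30 min at room temperature. Cells: p53RE-bla HCT-116, 4,000 per well.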

[16] = biological target: Nuclear receptor subfamily 1 group I member 2 (Rattus norvegicus) (UniProt Q9R1A7); test: qHTS assay for small molecule activators of the rat pregnane X receptor (rPXR) signaling pathway (AID 651751; call rule not given here; further: 0% is about no effect); conditions: rPXR reporter cells, luciferase (One-Glo), 24 h
Sequence of Nuclear receptor subfamily 1 group I member 2 (Rattus norvegicus) (Q9R1A7 whole entry, looked up): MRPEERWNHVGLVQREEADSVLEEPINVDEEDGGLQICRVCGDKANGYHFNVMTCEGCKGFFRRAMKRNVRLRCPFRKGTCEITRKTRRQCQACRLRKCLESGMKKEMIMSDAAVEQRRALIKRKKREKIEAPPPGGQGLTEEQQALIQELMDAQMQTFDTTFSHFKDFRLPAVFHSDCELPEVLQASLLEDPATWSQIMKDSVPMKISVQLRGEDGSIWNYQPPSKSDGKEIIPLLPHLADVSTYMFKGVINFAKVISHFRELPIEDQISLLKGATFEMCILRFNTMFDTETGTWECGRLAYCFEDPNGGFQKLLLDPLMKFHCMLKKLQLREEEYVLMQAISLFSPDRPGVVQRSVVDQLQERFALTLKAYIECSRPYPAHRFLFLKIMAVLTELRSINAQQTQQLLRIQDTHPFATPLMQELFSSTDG

[17] = biological target: Glucocorticoid receptor (Homo sapiens) (UniProt P04150); test: qHTS assay for small molecule antagonists of glucocorticoid receptor signaling (AID 588533; active means well fitted inhibition curve with a large enough effect in the signal ratio, with a control signal flat, not every such curve was filed as active; the % refers to the signal ratio; further: on the % scale 0 is the no-effect control and ±100 the full control effect)
How it was run: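 Antagonist-mode qHTS: compound titrations added to GRE-bla HeLa cells, then dexamethasone 2 nM final; 18 h, 37 C. CCF4 FRET fluorescence normalized to dexamethasone and DMSO; IC50 from Hill fit.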

[18] = qHTS assay for small molecule antagonists of peroxisome proliferator-activated receptor delta signaling (AID 588535; active means well fitted inhibition curve with a large enough effect in the signal ratio, with a control signal flat, not every such curve was filed as active; the % refers to the signal ratio;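 on max response: cells co-treated with a PPAR-delta agonist as stimulator during compound exposure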); conditions: HEK293T PPARd-UAS-bla, beta-lactamase FRET ratio, 18 h; 460 nm channel
How it was run: (§1)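 Beta-lactamase reporter read-out (405 nm excitation, 460/530 nm emission) after CCF4 loading for 2 hrs at RT. HEK293T PPAR-delta-UAS-bla cells, 2% charcoal/dextran FBS, compounds for 18 hrs at 37 C. Hill fit gave IC50 and efficacy.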

[19] = biological target: Peroxisome proliferator-activated receptor delta (Homo sapiens) (UniProt Q03181); test: as above
How it was run: as §1

[20] = biological target: Peroxisome proliferator-activated receptor gamma (Homo sapiens) (UniProt P37231); test: qHTS assay for small molecule agonists of peroxisome proliferator-activated receptor gamma signaling (AID 588536; active means well fitted curve in the direction sought with a large enough effect in the signal ratio, with a control signal flat, not every such curve was filed as active; the % refers to the signal ratio;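 further: 0% = DMSO basal wells and 100% = rosiglitazone at 2 µM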)
Sequence of Peroxisome proliferator-activated receptor gamma (Homo sapiens) (P37231 whole entry, looked up): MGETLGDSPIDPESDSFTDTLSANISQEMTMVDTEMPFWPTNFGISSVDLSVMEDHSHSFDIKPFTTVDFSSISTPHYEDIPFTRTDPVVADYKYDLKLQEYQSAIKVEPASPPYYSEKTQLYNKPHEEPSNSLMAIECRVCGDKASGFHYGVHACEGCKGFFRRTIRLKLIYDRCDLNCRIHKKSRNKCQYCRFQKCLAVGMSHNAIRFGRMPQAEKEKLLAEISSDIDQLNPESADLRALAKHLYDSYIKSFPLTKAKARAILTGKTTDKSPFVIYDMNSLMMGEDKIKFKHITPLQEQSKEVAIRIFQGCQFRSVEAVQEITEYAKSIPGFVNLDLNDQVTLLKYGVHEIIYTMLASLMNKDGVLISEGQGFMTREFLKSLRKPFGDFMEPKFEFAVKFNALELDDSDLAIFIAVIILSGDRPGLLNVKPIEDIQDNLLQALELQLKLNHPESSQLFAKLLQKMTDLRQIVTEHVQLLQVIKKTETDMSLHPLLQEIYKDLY
How it was run: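 Beta-lactamase reporter read-out: CCF4 fluorescence (ex 405, em 460/530 nm) after 2 h at RT. HEK293 GeneBLAzer cells were treated for 16 h at 37 C. Hill fits gave EC50 and efficacy versus 2 uM rosiglitazone (100%) and DMSO (0%).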

[21] = biological target: Peroxisome proliferator-activated receptor gamma (Homo sapiens) (UniProt P37231); test: qHTS assay for small molecule antagonists of peroxisome proliferator-activated receptor gamma signaling (AID 588537; active means well fitted inhibition curve with a large enough effect in the signal ratio, with a control signal flat, not every such curve was filed as active; the % refers to the signal ratio;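 further: reporter cells co-stimulated with 50 nM rosiglitazone agonist during compound treatment; % of control where 0% means no effect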)
How it was run: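 Read-out: CCF4 fluorescence (ex 405, em 460/530 nm) after 2 h at RT. Cells were HEK293 carrying a UAS-bla reporter and treated 16 h at 37 C with compound plus rosiglitazone (50 nM final). Normalized to rosiglitazone and DMSO.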

[22] = biological target: Vitamin D3 receptor (Homo sapiens) (UniProt P11473); test: qHTS assay for small molecule antagonists of vitamin D receptor signaling (AID 588541);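 further: receptor activated by calcitriol during compound treatment; series mostly up to about 77 µM; on the % scale 0 is the no-effect control and ±100 the full control effect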
How it was run: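 VDR-UAS-bla HEK293T cells in 2% charcoal-stripped FBS were stimulated with 1-alpha,25-dihydroxyvitamin D3 (3 nM final) plus compound for 16 h at 37 C. The beta-lactamase CCF4 readout was normalized to 50 nM agonist and DMSO, and Hill fits gave IC50.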

[23] = qHTS assay for small molecule agonists of retinoid X receptor alpha signaling (AID 588544); conditions: HEK293T RXRa-UAS-bla, beta-lactamase reporter, 18 h; 530 nm emission;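 on activation: 0% = DMSO basal wells and 100% = reference agonist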
[24] = biological target: Retinoic acid receptor RXR-alpha (Homo sapiens) (UniProt P19793); test: as above
Sequence of Retinoic acid receptor RXR-alpha (Homo sapiens) (P19793 whole entry, looked up): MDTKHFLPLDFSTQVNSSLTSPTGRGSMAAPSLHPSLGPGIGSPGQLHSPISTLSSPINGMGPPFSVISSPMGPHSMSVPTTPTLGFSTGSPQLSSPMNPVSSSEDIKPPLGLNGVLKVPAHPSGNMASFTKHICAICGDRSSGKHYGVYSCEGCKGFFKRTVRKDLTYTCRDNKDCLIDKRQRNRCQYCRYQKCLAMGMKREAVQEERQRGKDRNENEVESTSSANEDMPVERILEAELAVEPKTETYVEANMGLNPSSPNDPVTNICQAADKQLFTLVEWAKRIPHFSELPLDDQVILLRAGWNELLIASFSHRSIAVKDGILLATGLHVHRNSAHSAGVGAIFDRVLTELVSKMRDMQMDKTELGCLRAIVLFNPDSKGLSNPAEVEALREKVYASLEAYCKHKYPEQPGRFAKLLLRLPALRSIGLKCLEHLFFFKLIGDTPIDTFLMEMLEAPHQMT

[25] = qHTS assay for small molecule antagonists of retinoid X receptor alpha signaling (AID 588546; active means well fitted inhibition curve with a large enough effect in the signal ratio, with a control signal flat, not every such curve was filed as active; the % refers to the signal ratio); conditions: HEK293T RXRa-UAS-bla, beta-lactamase ratio, antagonist mode; measured here: W530 green channel, cytotoxicity proxy
How it was run: (§2)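 Beta-lactamase reporter inhibition, read as CCF4 fluorescence ratio (ex 405, em 460/530 nm) after 2 h at RT. HEK293T UAS-bla cells, 2500/well, were stimulated with 9-cis-RA at 500 or 100 nM final alongside test compound for 18 h at 37 C.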

[26] = biological target: Retinoic acid receptor RXR-alpha (Homo sapiens) (UniProt P19793); test: as above; conditions: HEK293T RXRa-UAS-bla, beta-lactamase ratio, antagonist mode
How it was run: as §2

[27] = qHTS assay for small molecule activators of the human pregnane X receptor (PXR) signaling pathway (AID 720659; call rule not given here; further: 0% is about no effect)

CC(c1ccc(O)cc1)(c1ccc(O)cc1)c1ccc(O)cc1
inactive: activation [1] 12.5% | activation [2] -5.2% | outcome [3] | outcome [4] | Potency [5] | activity change % (negative = inhibition) [6] -15% | activation [8] -9.57% | activation [9] 2.37% | activation [10] -4% | max response [11] -5.19% | Potency [12] | max response [13] -3.26% | max response [14] -0.68% | Potency [15] | max response [16] -0.575%
active: Potency [7] 12.2 µM

CC[C@H](C)C1O[C@]2(C=C[C@@H]1C)C[C@@H]1C[C@@H](C/C=C(\C)[C@@H](O[C@H]3C[C@H](OC)[C@@H](O[C@H]4C[C@H](OC)[C@H](NC(C)=O)[C@H](C)O4)[C@H](C)O3)[C@@H](C)/C=C/C=C3\CO[C@@H]4[C@H](O)C(C)=C[C@@H](C(=O)O1)[C@]34O)O2 (stereo partly specified)
inactive: activation [1] 6.91%

O=C(O)c1c(Cl)ccc2cc(Cl)cnc12
3.11%: max response [25]
inactive: activation [1] 0.431% | activation [2] 3.46% | Potency [17] | outcome [3] | Potency [19] | Potency [20] | Potency [21] | Potency [22] | outcome [4] | Potency [24] | Potency [5] | max response [26] -13.1% | Potency [7] | activation [10] 2.06% | max response [11] -2.09% | Potency [12] | max response [13] -9.56% | max response [14] -11.4% | Potency [15] | max response [16] -2.15% | outcome [27]
-15.1%: max response [23]
71.4%: max response [18]
